Measured values as given in paper PMC7862700, “An all-to-all approach to the identification of sequence-specific readers for epigenetic DNA modifications on cytosine”.

Experiments:
Experiment in all cases: DAPPL (digital affinity profiling via proximity ligation, sequencing); 10 mM Tris-HCl pH 7.5, 50 mM NaCl, 1 mM DTT, 4% glycerol, room temperature, 30 min; GST-TFs on glutathione beads, 16-mer random dsDNA library, 0.1% formaldehyde crosslink after washing; high values mean tight binding
Details in all cases: protein: recombinant; tags: N-terminal GST; dsDNA, one strand shown
[1] = biological target: T1, ELK1 (Homo sapiens, UniProt P19419 1-428)
T1 sequence: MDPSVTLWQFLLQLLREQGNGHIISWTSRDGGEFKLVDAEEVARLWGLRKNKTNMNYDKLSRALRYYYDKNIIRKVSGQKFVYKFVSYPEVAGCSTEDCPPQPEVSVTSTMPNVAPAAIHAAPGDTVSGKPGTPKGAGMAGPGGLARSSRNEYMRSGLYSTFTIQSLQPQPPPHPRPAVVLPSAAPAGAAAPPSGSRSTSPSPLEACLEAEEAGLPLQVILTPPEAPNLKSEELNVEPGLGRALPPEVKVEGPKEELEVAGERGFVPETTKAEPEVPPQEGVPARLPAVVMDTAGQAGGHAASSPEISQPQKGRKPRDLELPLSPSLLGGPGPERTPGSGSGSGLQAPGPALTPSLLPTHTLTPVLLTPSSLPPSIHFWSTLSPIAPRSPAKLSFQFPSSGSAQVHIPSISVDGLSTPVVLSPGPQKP
How it was run: (§1)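 A tag-only sample was pooled with DNA-barcoded human transcription factors that had been expressed in yeast as GST fusions and captured on glutathione beads. The pools were incubated for 30 min at room temperature with 200 nmole of a random double-stranded 16-mer DNA library in Tris/NaCl/DTT/glycerol buffer, then washed, crosslinked with 0.1% formaldehyde, proximity-ligated (BsaI/T4 ligase, 1 h, 37 °C), PCR-amplified and sequenced on an Illumina NextSeq500. Binding signal is each hexamer's read frequency for a factor divided by its frequency for the tag-only sample.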

[2] = biological target: ELF1 (Homo sapiens, UniProt P32519 1-619)
Chain of ELF1 (P32519 whole entry): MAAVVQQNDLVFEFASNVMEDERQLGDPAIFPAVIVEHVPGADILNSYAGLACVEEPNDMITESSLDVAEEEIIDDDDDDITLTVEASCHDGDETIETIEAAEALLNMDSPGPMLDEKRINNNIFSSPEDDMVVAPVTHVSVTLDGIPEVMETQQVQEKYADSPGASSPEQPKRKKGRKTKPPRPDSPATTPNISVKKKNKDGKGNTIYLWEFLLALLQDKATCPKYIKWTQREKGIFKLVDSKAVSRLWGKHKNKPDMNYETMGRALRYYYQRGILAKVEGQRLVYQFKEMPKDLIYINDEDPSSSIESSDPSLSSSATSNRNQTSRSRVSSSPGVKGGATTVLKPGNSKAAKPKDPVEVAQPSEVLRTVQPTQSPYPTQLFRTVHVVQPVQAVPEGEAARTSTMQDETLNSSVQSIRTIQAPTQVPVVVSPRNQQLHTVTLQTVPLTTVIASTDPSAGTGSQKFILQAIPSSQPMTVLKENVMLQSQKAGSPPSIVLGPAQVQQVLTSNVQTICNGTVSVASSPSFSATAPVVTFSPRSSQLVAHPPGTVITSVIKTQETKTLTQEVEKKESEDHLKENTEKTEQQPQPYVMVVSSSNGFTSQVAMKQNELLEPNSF
How it was run: as §1

[3] = biological target: ETV5 (Homo sapiens, UniProt P41161 1-510)
Chain of ETV5 (P41161 whole entry): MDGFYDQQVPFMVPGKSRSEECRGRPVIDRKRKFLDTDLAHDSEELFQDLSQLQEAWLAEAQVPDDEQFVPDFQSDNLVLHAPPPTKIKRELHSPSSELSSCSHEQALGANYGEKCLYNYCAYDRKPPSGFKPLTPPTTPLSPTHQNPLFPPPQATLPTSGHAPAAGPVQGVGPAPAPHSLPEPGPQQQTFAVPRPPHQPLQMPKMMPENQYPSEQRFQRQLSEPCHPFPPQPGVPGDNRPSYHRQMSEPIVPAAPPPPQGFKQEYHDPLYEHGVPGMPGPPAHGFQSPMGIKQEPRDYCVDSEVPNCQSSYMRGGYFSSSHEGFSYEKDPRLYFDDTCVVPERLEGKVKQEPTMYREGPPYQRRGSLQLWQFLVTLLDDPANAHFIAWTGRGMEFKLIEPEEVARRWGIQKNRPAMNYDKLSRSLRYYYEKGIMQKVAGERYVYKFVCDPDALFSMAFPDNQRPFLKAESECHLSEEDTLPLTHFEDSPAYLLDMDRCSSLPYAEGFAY
How it was run: as §1

[4] = biological target: T2, ELK4 (Homo sapiens, UniProt P28324-2 1-405)
T2 sequence: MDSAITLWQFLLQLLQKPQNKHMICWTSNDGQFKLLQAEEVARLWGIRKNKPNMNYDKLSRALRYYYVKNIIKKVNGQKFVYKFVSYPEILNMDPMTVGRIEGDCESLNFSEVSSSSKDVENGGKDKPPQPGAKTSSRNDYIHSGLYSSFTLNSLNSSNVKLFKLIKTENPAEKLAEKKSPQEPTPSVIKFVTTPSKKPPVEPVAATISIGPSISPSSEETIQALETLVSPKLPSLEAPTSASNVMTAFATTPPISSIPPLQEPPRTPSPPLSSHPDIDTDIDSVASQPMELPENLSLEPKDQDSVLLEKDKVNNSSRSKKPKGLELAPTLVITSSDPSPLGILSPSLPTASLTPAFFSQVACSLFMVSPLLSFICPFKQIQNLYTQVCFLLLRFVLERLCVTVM
How it was run: as §1

[5] = biological target: T3, ETV2 (Homo sapiens, UniProt O00321 1-342)
T3 sequence: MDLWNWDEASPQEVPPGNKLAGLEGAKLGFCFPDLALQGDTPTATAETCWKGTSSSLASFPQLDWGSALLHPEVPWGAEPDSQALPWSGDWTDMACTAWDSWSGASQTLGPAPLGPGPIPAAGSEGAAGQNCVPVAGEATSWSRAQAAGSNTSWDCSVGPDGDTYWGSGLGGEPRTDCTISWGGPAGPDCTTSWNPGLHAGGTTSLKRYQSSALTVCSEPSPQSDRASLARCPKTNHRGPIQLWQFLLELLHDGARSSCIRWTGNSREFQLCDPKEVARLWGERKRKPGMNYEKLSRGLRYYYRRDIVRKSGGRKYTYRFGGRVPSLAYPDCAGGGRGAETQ
How it was run: as §1

[6] = biological target: ETV1 (Homo sapiens, UniProt P50549 1-477)
Chain of ETV1 (P50549 whole entry): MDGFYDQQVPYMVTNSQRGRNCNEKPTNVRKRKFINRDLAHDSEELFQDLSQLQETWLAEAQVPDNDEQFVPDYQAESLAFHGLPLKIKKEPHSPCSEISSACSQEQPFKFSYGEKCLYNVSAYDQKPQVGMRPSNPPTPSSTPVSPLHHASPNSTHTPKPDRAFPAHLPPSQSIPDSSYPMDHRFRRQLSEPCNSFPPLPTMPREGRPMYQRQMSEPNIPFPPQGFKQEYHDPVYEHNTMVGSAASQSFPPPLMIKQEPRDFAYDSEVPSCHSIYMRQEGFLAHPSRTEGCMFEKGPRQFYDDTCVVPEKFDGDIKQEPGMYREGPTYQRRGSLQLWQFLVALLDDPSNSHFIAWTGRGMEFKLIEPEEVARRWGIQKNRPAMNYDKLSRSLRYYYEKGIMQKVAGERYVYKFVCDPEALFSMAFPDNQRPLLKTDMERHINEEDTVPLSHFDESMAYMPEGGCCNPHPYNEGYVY
How it was run: as §1

[7] = biological target: T4, ERF (Homo sapiens, UniProt P50548 1-548)
T4 sequence: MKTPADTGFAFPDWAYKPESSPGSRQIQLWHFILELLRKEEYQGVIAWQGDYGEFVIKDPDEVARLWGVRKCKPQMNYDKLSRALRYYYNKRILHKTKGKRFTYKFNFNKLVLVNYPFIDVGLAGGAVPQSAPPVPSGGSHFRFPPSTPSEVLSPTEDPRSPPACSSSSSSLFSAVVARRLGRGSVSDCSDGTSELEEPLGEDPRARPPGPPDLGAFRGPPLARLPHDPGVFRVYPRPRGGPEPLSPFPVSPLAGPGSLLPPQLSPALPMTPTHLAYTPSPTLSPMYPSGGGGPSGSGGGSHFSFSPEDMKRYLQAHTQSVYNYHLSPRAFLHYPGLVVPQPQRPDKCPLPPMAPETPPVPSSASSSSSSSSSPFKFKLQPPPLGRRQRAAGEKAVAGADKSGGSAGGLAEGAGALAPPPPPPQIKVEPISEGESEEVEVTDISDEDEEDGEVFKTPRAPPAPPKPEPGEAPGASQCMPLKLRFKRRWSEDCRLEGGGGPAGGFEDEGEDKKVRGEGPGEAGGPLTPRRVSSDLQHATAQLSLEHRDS
How it was run: as §1

[8] = biological target: T5, SPDEF (Homo sapiens, UniProt O95238 1-335)
T5 sequence: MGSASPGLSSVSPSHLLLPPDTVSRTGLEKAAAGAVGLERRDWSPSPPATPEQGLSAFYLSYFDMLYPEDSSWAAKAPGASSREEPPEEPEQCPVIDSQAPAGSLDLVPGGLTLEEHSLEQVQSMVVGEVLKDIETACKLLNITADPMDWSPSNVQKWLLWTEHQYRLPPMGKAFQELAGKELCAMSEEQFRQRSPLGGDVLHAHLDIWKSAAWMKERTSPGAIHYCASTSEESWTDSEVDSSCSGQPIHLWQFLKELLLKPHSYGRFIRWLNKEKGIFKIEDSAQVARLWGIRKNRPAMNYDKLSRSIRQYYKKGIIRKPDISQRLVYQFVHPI
How it was run: as §1

[9] = biological target: T6, GABPA (Homo sapiens, UniProt Q06546 1-454)
T6 sequence: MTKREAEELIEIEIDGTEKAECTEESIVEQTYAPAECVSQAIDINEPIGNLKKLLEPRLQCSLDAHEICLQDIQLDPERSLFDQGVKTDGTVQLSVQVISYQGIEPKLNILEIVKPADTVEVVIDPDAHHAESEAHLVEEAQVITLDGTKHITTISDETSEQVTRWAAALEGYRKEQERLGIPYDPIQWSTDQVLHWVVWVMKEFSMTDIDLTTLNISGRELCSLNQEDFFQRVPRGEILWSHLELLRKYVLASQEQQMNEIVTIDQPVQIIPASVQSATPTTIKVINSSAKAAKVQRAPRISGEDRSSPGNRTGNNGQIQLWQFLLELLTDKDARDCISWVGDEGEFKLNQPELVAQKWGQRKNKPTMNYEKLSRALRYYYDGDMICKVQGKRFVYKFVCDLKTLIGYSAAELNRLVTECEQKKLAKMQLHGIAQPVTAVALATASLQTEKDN
How it was run: as §1

[10] = biological target: T7, ERG (Homo sapiens, UniProt P11308 1-479)
T7 sequence: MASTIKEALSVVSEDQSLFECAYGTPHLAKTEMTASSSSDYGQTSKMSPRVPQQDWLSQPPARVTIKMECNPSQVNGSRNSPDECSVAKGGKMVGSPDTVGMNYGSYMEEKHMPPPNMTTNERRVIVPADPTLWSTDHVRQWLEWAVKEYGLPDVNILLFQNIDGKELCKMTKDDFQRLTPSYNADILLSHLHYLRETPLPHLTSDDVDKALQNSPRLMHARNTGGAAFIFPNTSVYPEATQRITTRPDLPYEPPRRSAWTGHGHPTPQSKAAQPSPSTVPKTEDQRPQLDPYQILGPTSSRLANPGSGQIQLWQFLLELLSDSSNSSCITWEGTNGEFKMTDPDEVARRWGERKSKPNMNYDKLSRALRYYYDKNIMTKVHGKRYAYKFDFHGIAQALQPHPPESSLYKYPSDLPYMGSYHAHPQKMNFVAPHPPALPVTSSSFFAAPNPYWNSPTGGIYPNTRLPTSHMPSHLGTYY
How it was run: as §1

[11] = biological target: SPIB (Homo sapiens, UniProt Q01892 1-262)
Chain of SPIB (Q01892 whole entry): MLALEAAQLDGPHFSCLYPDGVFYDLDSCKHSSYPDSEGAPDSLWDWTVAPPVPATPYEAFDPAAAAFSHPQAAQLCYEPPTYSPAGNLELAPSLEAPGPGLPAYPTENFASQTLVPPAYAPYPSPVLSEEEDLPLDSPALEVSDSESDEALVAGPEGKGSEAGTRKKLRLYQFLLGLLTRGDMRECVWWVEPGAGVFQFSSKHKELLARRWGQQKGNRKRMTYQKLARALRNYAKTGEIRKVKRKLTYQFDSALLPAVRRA
How it was run: as §1

[12] = biological target: T8, FEV (Homo sapiens, UniProt Q99581 1-238)
T8 sequence: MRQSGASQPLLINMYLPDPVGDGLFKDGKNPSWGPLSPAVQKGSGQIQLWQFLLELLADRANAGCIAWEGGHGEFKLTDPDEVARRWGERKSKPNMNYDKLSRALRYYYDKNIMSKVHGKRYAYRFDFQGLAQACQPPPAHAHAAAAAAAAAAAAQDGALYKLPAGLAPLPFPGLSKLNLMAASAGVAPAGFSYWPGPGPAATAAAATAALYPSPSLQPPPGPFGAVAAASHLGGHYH
How it was run: as §1

[13] = biological target: ELF4 (Homo sapiens, UniProt Q99607 1-663)
Chain of ELF4 (Q99607 whole entry): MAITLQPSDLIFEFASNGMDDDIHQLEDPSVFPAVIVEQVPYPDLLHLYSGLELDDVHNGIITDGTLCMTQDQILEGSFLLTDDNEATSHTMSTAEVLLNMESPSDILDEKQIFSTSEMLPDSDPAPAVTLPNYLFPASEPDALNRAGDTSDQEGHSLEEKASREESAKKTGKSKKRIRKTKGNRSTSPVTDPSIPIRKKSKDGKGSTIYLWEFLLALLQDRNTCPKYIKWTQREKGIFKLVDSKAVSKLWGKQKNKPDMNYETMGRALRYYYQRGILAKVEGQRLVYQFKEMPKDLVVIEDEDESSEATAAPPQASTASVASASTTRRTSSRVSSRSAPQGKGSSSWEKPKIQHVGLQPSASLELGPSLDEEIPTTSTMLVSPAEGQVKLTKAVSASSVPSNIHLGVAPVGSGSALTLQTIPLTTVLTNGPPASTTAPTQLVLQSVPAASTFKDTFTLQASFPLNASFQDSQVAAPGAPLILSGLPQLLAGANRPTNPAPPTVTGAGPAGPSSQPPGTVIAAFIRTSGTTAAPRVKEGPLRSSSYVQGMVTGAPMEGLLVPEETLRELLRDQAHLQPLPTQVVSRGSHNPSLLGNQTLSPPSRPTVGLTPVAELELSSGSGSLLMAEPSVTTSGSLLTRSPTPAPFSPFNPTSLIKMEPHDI
How it was run: as §1

[14] = biological target: T9, ETV3L (Homo sapiens, UniProt Q6ZN32 1-361)
T9 sequence: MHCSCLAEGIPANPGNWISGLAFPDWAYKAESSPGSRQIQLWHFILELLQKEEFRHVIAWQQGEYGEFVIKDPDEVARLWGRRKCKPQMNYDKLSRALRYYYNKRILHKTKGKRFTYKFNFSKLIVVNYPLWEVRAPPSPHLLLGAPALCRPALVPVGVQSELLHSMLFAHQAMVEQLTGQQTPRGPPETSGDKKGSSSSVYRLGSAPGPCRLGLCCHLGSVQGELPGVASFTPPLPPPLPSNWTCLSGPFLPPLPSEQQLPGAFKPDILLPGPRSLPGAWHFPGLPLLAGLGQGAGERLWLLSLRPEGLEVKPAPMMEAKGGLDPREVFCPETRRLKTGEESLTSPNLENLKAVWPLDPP
How it was run: as §1

[15] = biological target: T10, ETS2 (Homo sapiens, UniProt P15036 1-469)
T10 sequence: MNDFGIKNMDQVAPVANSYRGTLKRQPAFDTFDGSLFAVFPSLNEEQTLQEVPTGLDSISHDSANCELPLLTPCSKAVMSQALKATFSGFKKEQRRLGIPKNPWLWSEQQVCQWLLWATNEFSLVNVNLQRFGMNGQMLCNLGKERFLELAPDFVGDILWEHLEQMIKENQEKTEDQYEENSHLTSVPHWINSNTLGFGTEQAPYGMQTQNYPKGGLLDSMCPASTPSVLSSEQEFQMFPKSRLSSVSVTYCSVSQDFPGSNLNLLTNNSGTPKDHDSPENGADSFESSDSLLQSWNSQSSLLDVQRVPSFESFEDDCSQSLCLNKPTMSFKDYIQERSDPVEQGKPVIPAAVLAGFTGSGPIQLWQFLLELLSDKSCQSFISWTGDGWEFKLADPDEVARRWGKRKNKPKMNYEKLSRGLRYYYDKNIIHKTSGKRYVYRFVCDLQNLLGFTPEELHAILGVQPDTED
How it was run: as §1

[16] = biological target: T11, ETV3 (Homo sapiens, UniProt P41162-2 1-143)
T11 sequence: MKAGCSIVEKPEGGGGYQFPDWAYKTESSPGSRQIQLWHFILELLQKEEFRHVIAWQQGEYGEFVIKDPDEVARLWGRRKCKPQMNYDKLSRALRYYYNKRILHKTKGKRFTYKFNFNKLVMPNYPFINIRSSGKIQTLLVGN
How it was run: as §1

Sequence | binding signal [1] | binding signal [2] | binding signal [3] | binding signal [4] | binding signal [5] | binding signal [6] | binding signal [7] | binding signal [8] | binding signal [9] | binding signal [10] | binding signal [11] | binding signal [12] | binding signal [13] | binding signal [14] | binding signal [15] | binding signal [16]
ACGGTA | 1.03 fold enrichment (6-mer frequency, TF over GST control) | 1.01 fold enrichment (6-mer frequency, TF over GST control) | 1.04 fold enrichment (6-mer frequency, TF over GST control) | 1.02 fold enrichment (6-mer frequency, TF over GST control) | 1.03 fold enrichment (6-mer frequency, TF over GST control) | 1.01 fold enrichment (6-mer frequency, TF over GST control) | 1.09 fold enrichment (6-mer frequency, TF over GST control) | 1.05 fold enrichment (6-mer frequency, TF over GST control) | – | – | – | – | – | – | – | –
AGCGCT | – | 1.05 fold enrichment (6-mer frequency, TF over GST control) | 1.01 fold enrichment (6-mer frequency, TF over GST control) | – | – | 1.02 fold enrichment (6-mer frequency, TF over GST control) | 1.04 fold enrichment (6-mer frequency, TF over GST control) | – | 1.04 fold enrichment (6-mer frequency, TF over GST control) | 1.02 fold enrichment (6-mer frequency, TF over GST control) | 1.09 fold enrichment (6-mer frequency, TF over GST control) | 1 fold enrichment (6-mer frequency, TF over GST control) | 1.06 fold enrichment (6-mer frequency, TF over GST control) | 1.08 fold enrichment (6-mer frequency, TF over GST control) | 1.09 fold enrichment (6-mer frequency, TF over GST control) | 1.01 fold enrichment (6-mer frequency, TF over GST control)
